HT1080NT lethal: kills 2HG-producing HT-1080-NT fibrosarcoma cells | Potency, µM (doses to about 46.1 µM), usual class: cytotoxic | HT-1080-NT fibrosarcoma viability, CellTiter-Glo ATP luminescence, 48 h | AID 686970 | 360,000 compounds, 1.6% hits;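 further: NT is the 2HG producing partner of a matched IDH1 knockdown line; nearly all actives have a fitted effect of over 55% in size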
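Fibrosarcoma NT cells, 750 per well in 5% FBS RPMI, were exposed to compound for 48 hours. Viability: CellTiter-Glo luminescence.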
DT40 TDP1 no CPT: qHTS for Inhibitors of human tyrosyl-DNA phosphodiesterase 1 (TDP1): qHTS in cells in absence of CPT; DT40 Tdp1-/- hTDP1 cells, no CPT, ATP luminescence, 48 h; Potency, µM (doses to about 46.2 µM), hits mostly inhibitors; 420,000 compounds, 15% hits; further: nearly all actives have a fitted effect of over 55% in size
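Growth kinetics read by CellTiter-Glo luminescence after ≥48 hr at 37 °C. Cells: DT40 Tdp1-/- stably carrying human TDP1, 400 per well, compound exposure in the absence of CPT (DMSO vehicle).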
HepG2 viability: kills HepG2 cells in TGF-b inhibitor counter-screen; HepG2 CAGA-GFP viability, ATP luminescence, 18 h; Potency, µM (doses to about 46.1 µM), usual class: cytotoxic; 410,000 compounds, 0.76% hits
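CellTiter-Glo luminescence gave cytotoxicity after 18 hours at 37 degrees C. The cells were HepG2 CAGA-GFP in 1% FBS DMEM, stimulated with 500 pg/mL TGF-beta after compound addition. %Activity was normalised to no-cell wells (complete cell-killing) and DMSO (no toxicity), and curves were fitted and classified.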
HT1080 IDH1KD tx: kills HT-1080 cells with IDH1 knockdown; HT-1080 IDH1 knockdown viability, ATP luminescence, 48 h; Potency, µM (highest dose often 46.1 µM), hits mostly cytotoxic; 360,000 compounds, 2% hits
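Viability of IDH1-knockdown HT-1080 fibrosarcoma cells was assessed by CellTiter-Glo after 48 h at 37 °C with titrated compound; concentration-effect curves were classified by fit quality and response size.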
DT40 TDP1 CPT: DT40-hTDP1 cell growth loss with CPT. Potency, µM (top dose mostly 46.2 µM), usual class: inhibitors. AID 686979. chicken DT40 Tdp1-/-;hTDP1 cells + 20 nM CPT, ATP luminescence, 48 h. 420,000 compounds, 12% hits; further: nearly all actives have a fitted effect of over 55% in size
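Chicken DT40 Tdp1-/- cells stably complemented with human TDP1 were seeded at 400 cells/well in medium containing 20 nM camptothecin, exposed to pin-transferred compounds, and grown at 37 °C for at least 48 hr. Viability was read as ATP luminescence.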
TGFb SMAD3 inh: blocks TGF-b signaling. HepG2 CAGA-GFP TGF-b/SMAD3 reporter, GFP fluorescence, 18 h; TGF-beta stimulated, 500 pg/mL final. Potency, µM (titrated, usually from 46.1 µM), actives largely listed as inhibitors. 410,000 compounds, 1.2% hits. AID 588855; further: nearly all actives have a fitted effect of over 65% in size
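Inhibition was scored as loss of TGF-beta-induced (500 pg/mL final, 18 hours, 37 degrees C) GFP in HEPG2 cells carrying a CAGA-GFP reporter, in DMEM with 1% FBS. Well GFP was summed per cell; Activity was normalised to unstimulated and stimulated DMSO wells, then concentration-response fitting.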
A number is an active result; – = inactive; ? = inconclusive; · = no result given; [ ] = another dose, or the depositor's remark. The list is not random: actives were taken first. Their share in the collection is about 17%. The call rests on the fitted dose curve; in most records, active means well fitted curve in the direction sought with a large enough effect; inconclusive means small, poorly fitted or top-dose-only effect, or another doubt; inactive means no such curve, though single readings can be large; an effect the other way counts as inactive or inconclusive.

SMILES	HT1080NT lethal	DT40 TDP1 no CPT	HepG2 viability	HT1080 IDH1KD tx	DT40 TDP1 CPT	TGFb SMAD3 inh
COc1cc(CN(C(=O)c2ccc(C)cc2)c2ccccn2)cc(OC)c1OC	·	21µM	–	·	18µM	–
COc1ccc(S(=O)(=O)N(C)c2ccc(C(=O)NC3CC3)cc2)cc1	–	–	–	–	–	–
Cc1cc(C)c(NC(=O)CN2C(=O)CCSc3ccc(S(=O)(=O)N4CCCC4)cc32)c(C)c1	·	–	–	·	–	–
Cc1[nH]nc2ncc(C(=O)c3ccccc3O)cc12	–	?	–	?	10.3µM	–
Cc1cnc(-n2ncc(C(=O)NCCN3CCOCC3)c2C(C)C)nc1-c1ccc(F)cc1	·	–	·	·	–	·
COc1ccccc1/C=N/NC(=O)c1[nH]c(C)c(C(=O)N/N=C/c2ccccc2OC)c1C	–	–	–	–	–	–
CCOC(=O)c1nnn(-c2nonc2-n2cccc2)c1CCl	?	6.5µM	–	?	4.6µM	?
CCCC(=O)n1nc(-c2ccc(OC)cc2)nc1N	–	–	–	–	–	–
COc1cc(-c2nnc(-c3cc(-c4ccccc4)nc4ccccc34)o2)cc(OC)c1OC	–	?	–	–	–	–
COc1ccc(-c2cn[nH]c2-c2ccc(OCC(=O)NN)cc2O)cc1OC	?	?	–	–	–	–
COc1cc(/C=C/C(=O)OCC(=O)N(C)CC(=O)Nc2ccc(F)cc2)ccc1OC(F)F	–[9.24 µM]	–	–	–	–	–
CCOc1ccccc1C=NNC(=O)c1cccc2ccccc12	–	–	–	–	–	–
CCOC(=O)c1c(C)[nH]c(C(=O)N/N=C/c2ccc(OC)c(OC)c2)c1C	–	0.92µM	–	?	1.2µM	–
CC(C)(C)OC(=O)N1CCC(c2c(C(=O)Nc3ccc4c(c3)OCCO4)cnn2-c2ccc(F)cc2F)CC1	·	–	–	·	21µM	?
Cn1ncc2c(NCc3ccco3)ncnc21	·	–	–	·	–	–
COc1ccc(OC)c(NC(=O)CCN2CCN(c3ccccc3OC)CC2)c1	–	?	–	–	–	?
COc1ccc(C2OC3C(CO)OC(n4cnc5c(=O)[nH]c(N)nc54)C3O2)cc1 (configuration not stated)	·	–	·	·	–	·
COc1ccccc1CC(O)CC1c2c(cc3c(c2OC)OCO3)CCN1C (configuration not stated)	–	10µM	–	?	12µM	–
CCn1c(O)c(N=NC(=S)NCC2CCCO2)c2ccccc21 (configuration not stated)	–	9.2µM	–	–	13µM	10µM
CCC1(C2CCN(C(=O)c3csc(C(C)=O)c3)CC2)NC(=O)N(CCc2scnc2C)C1=O (configuration not stated)	·	–	·	·	–[9.04 µM]	·
COc1ccccc1/C=N/NC(=O)c1ccc(-c2ccccc2)cc1	–	?	–	–	20.6µM	–
COc1ccc2[nH]c(C(O)C(O)c3nc4c(OC)c(OC)ccc4[nH]3)nc2c1OC (configuration not stated)	·	0.28µM	–	·	1µM	–
CC(NC(=O)c1cccnc1)c1nnc2n1CCN(Cc1ccc(F)cc1F)CC2 (configuration not stated)	·	–	·	·	–[9.04 µM]	·
O=C(c1ccc(OC2CCN(CCc3ccccc3)CC2)cc1)N1CCCC1	–	–	–	–	–	–
O=C(O)c1cccc(Cn2c(Cl)c(/C=N/Nc3ccccc3)sc2=O)c1	?	–	–	5.8µM	?	–
SMILES	HT1080NT lethal	DT40 TDP1 no CPT	HepG2 viability	HT1080 IDH1KD tx	DT40 TDP1 CPT	TGFb SMAD3 inh
N#CC1=C(N)C(C#N)(C#N)C(c2cccnc2)C2CC(c3ccccc3)CC=C12 (configuration not stated)	?	21µM	–	–[9.24 µM]	16µM	–
COc1ccccc1Cn1c(CNS(=O)(=O)c2cccc([N+](=O)[O-])c2)nc2cccnc21	·	16.4µM	–	·	20.6µM	?
Cc1ccc(S(=O)(=O)N2CCCCC2)cc1NC(=O)CCNC(=O)c1ccc([N+](=O)[O-])cc1	–	16µM	–	–	23µM	?
CCCCn1c(N)c(N(CC)C(=O)c2cc3c(s2)CCCCC3)c(=O)[nH]c1=O	–	–	–	–	–	–
CCC(C)c1ccc(NC(=S)Nc2ccc(OC)cc2)cc1 (configuration not stated)	–	16µM	–	–	23µM	?
Cc1ccc([C@@H]2CC=C(C(=O)O)[C@H](c3cccc(Cl)c3)N2S(=O)(=O)c2ccccc2C)cc1	–	–	–	–	–	?
COc1cc2[nH]c(=O)n(CCCC(=O)N3CC=C(c4ccccc4)CC3)c(=O)c2cc1OC	–	21µM	–	–	?	?
COc1ccc(-c2nnn(CC(=O)N(Cc3cccs3)C(C)C(=O)NC3CCCC3)n2)cc1OC (configuration not stated)	–	?	–	?	29µM	–
COc1ccc(S(=O)(=O)N(C)C[C@@H]2Oc3cc(C#CC4CCCCC4)ccc3S(=O)(=O)N([C@@H](C)CO)C[C@@H]2C)cc1	–	18µM	–	?	18µM	?
O=C1N=C(N2CCOCC2)SC1=Cc1ccco1	–	–	–	–	–	–
CCn1c(C)c(C)c2cc(C(=O)N3CCCC3)ccc21	–	–	–	–	–	–
Cc1cc(C)c2nc(NNC(=O)c3cc(=O)c4ccccc4o3)sc2c1	–	?	–	–	29µM	?
COCOCCn1cc(CN2CCS(=O)(=O)N(Cc3ccc(-c4cccc(CO)c4)cc3)C(C)C2=O)nn1 (configuration not stated)	–	–	–	–	–	–
Cc1ccc2c(c1)CO[C@]21O[C@H](CCO)C[C@H](O)[C@H]1O	–	–	–	–	–	–
Cc1ccc2[nH]cc(CCNC(=O)c3cccs3)c2c1	–	?	–	–	–	–
Cc1cccc(C)c1Nc1cn[nH]c1	–	–	–	–	–	–
C#CCN(C[C@H]1[C@H](OC(=O)Nc2c(C)noc2C)[C@H](OC(=O)Nc2c(C)noc2C)C[C@@H](C(=O)OC)[C@H]1C(=O)OC)S(=O)(=O)c1ccc(C)cc1	–	15µM	–	–	21µM	–

Assay outcomes as filed in PubChem.
